# Reference: ChEMBL document CHEMBL4649982, “Selective targeting of Bromodomains of the Bromodomain-PHD Fingers family impairs osteoclast differentiation” (ACS Chem Biol, 2017)
# Values joined by “and” are separate entries in the source; they are usually repeats but may differ in a detail not shown here. Equal entries are not always repeated.
# Experiments:
# [1] = molecular target: Bromodomain-containing protein 4 (Homo sapiens) (UniProt O60885); conditions: Compound concentration 10.0 uM, Protein concentration 2.0 uM
# [2] = molecular target: T1, Transcription intermediary factor 1-alpha (Homo sapiens) (UniProt O15164); conditions: Compound concentration 10.0 uM, Protein concentration 2.0 uM
# T1 sequence (whole entry): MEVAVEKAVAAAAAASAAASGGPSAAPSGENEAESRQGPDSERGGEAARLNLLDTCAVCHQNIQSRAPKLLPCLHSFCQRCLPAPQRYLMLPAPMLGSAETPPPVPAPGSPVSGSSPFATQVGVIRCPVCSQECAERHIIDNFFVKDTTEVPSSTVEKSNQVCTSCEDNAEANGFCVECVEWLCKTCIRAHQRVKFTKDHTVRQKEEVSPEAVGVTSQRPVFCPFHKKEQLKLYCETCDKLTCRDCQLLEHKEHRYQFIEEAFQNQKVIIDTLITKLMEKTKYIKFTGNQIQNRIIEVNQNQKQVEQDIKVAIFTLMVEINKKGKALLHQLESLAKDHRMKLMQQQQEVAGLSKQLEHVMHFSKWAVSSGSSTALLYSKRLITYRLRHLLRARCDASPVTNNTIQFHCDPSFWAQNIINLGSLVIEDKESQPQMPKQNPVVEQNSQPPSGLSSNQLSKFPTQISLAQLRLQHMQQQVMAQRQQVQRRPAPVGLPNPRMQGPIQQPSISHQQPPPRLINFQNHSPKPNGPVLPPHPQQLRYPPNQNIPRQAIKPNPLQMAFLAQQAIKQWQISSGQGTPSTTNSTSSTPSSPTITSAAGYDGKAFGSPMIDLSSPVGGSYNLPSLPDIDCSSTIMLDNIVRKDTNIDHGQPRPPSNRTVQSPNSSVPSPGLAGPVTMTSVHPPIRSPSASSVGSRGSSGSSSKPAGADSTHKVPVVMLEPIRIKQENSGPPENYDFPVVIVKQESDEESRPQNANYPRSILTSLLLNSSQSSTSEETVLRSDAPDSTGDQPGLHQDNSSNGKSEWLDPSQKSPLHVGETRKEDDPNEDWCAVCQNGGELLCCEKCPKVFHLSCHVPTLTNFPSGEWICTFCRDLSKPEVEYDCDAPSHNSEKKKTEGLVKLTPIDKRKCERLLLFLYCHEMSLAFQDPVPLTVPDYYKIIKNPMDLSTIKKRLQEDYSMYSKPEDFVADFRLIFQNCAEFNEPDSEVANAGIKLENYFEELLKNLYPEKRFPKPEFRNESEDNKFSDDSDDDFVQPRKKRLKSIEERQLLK
smiles,measurement,setting,value
COc1cc2c(cc1NS(=O)(=O)c1ccc(Br)cc1C)n(C)c(=O)n2C,ΔTm,[1],1.42 °C and 2.26 °C
same,ΔTm,[2],2.87 °C
